From PubChem BioAssay (EPA / NIEHS)
Inconclusive results are not listed. Some structures have more than one record in an assay (separate samples or runs), and their calls can disagree. Active and inactive are the calls of the source. How the source made its calls: active means hit-call score of the fitted dose curve at least 0.9, where 1 is the maximum; inconclusive means response in the unintended direction; inactive means score below 0.9.

Test: TOX21_p53_BLA_p5_viability: Viability Assessment in the Tox21 HCT-116 p53 Agonism Beta-lactamase Assay, Phase 5 (AID 2283600)
Source text: TOX21_p53_BLA_p5 is a cell-based, single-readout assay that uses HCT116, a human intestinal cell line, […] in a 1536-well plate.TOX21_p53_BLA_p5_viability is an assay readout measuring cellular ATP content and detected with CellTiter-Glo Luciferase-coupled ATP quantitation.TOX21_p53_BLA_p5_viability used a type of viability reporter where loss-of-signal activity can be used to understand changes in the cell viability. Furthermore, this assay endpoint can be referred to as a secondary readout, because this assay has produced multiple assay endpoints where this one serves a viability function. To generalize the intended target to other relatable targets, this assay endpoint is annotated to the cell cycle intended target family, where the subfamily is cytotoxicity.
Thawing Method: Place 14 mL of pre-warmed thaw medium into a 15 mL of conical tub. Remove the vial of cells to be thawed from liquid nitrogen and thaw rapidly by placing at 37C in a water bath with gentle agitation for 1-2 minutes. Decontaminate the vial by wiping with 70% ethanol before opening in a biological safety cabinet. Transfer the vial contents drop-wise into 14 mL of thaw medium in a sterile 15-mL conical tub. Centrifuge cells at 900 rpm for 4 minutes and resuspend in thaw medium. Transfer contents to the T75 tissue culture flask containing Thaw Medium and place flask in a humidified 37C/5% CO2 incubator. Switch to growth medium at first passage.Propagation Method: Aspirate medium, rinse once in DPBS, add 0.25% Trypsin/EDTA and swirl to coat the cell evenly. Add an equal volume of Growth Medium to inactivate Trypsin after 2-3 minutes incubation at 37C. Centrifuge cells at 900 rpm for 4 minutes and resuspend in growth medium. Cell should be passage or fed at least twice a week.Assay Protocol: Harvest cells from culture in growth medium and resuspend in assay medium. 2.2 Dispense 4000 cells/5 uL/well into 1536-well black/clear bottom plates using a Multidrop dispenser. After the cells were incubated at 37C for 5 hours, 23 nL of compounds dissolved in DMSO were transferred to the assay plate by a PinTool resulting in a 217-fold dilution. Incubate the plates for 16 hours at 37C, 5% CO2. Add 1 uL of 6X LiveBLAzer FRET B/G (CCF4-AM) Substrate Mixture to each well using a BioRAPTR dispenser and incubate the plates at room temperature for 2 hours. Measure fluorescence intensity at 460 and 530 nm emission and 405 nm excitation by an Envision detector. Data is expressed as the ratio of 460nm/530nm emissions. Add 4 uL of Cell-titer Glo to each well using BioRAPTR and incubate the plates at room temperature for […]. For cell viability readout that measures cytotoxicity, 4 ul/well of CellTiter-Glo reagent was added into the assay plates using a Flying Reagent Dispenser. After 30 min incubation at room temperature, the luminescence intensity in the plates was measured using a ViewLux plate reader.
In the case of `CCN(Cc1cccc(S(=O)(=O)O)c1)c1ccccc1`, the outcome is reported as “inactive”. In the case of `CC(=O)C=Cc1ccco1`, the outcome is reported as “inactive”. With `CCCCCCCCCCCCC(=O)O` the outcome was “inactive”. In the case of `CCCCN(CCCC)CC(O)c1cc(Cl)cc2c1-c1ccc(Cl)cc1/C2=C/c1ccc(Cl)cc1` (stereo not given), the outcome is reported as “inactive”. With `CCCCN(CCCC)C(=S)SSC(=S)N(CCCC)CCCC` the outcome was “inactive”. In the case of `CCCCOC(=O)CO`, the outcome is reported as “inactive”. With `C=CC(C)(CCC=C(C)C)OC(=O)c1ccccc1` (stereo not given) the outcome was “inactive”. For `CCCC1C(=O)N2C(N(C)C)=Nc3ccc(C)cc3N2C1=O` (stereo not given), the outcome was “inactive”. In the case of `CCCCCCCCCCCCCCCCCC(=O)[O][Al]`, the outcome is reported as “inactive”. For `Oc1cccc(O)c1O`, the outcome was “inactive”. For `CCCCCCC/C=C/C=O`, the outcome was “inactive”. For `O=C(O)CNCC(=O)O`, the outcome was “inactive”. In the case of `CC(=O)Nc1cccc(O)c1`, the outcome is reported as “inactive”. In the case of `CC(C)Oc1ccc2c(=O)c(-c3ccccc3)coc2c1`, the outcome is reported as “inactive”. With `C[N+]1(CC2COC(c3ccccc3)(C3CCCCC3)O2)CCCCC1` (stereo not given) the outcome was “inactive”. For `C=C1[C@@H]2CC[C@@H](C2)C1(C)C`, the outcome was “inactive”. For `O=C1c2cccc(O)c2C(=O)c2c(O)cccc21`, the outcome was “inactive”. In the case of `CC(C)[C@@H]1CC[C@@H](C)C[C@H]1OC(=O)c1ccccc1O`, the outcome is reported as “inactive”. In the case of `Cc1cc(C)c(N=Nc2c(O)c(S(=O)(=O)O)cc3cc(S(=O)(=O)O)ccc23)cc1C`, the outcome is reported as “inactive”. With `CC[C@@H]([C@H](C)O)n1ncn(-c2ccc(N3CCN(c4ccc(OC[C@@H]5CO[C@@](Cn6cncn6)(c6ccc(F)cc6F)C5)cc4)CC3)cc2)c1=O` the outcome was “inactive”. With `CC(C)C1OCCN1CCOC(=O)NCCCCCCNC(=O)OCCN1CCOC1C(C)C` (stereo not given) the outcome was “inactive”. With `CN(C)[C@@H]1C(=O)C(C(=O)NCN2CCCC2)=C(O)[C@@]2(O)C(=O)C3=C(O)c4c(O)cccc4[C@@](C)(O)C3C[C@@H]12` (stereo not given in full) the outcome was “inactive”. In the case of `OC[C@@H](O)[C@@H](O[C@@H]1O[C@H](CO)[C@H](O)[C@H](O)[C@H]1O)[C@H](O)[C@@H](O)CO`, the outcome is reported as “inactive”. For `O=P(O)(O)C(Sc1ccc(Cl)cc1)P(=O)(O)O`, the outcome was “inactive”. In the case of `ClC(Cl)(Br)Br`, the outcome is reported as “inactive”. For `CCCCN(CCCC)CCCOC(=O)c1ccc(N)cc1`, the outcome was “inactive”. For `O=C1c2ccccc2C(=O)C1c1ccc(Cl)cc1`, the outcome was “inactive”. With `ClC1=C(Cl)C1(Cl)Cl` the outcome was “inactive”. With `C[C@H]1O[C@@H](O[C@H]2CC[C@@]3(C)[C@H](CC[C@@H]4[C@@H]3C[C@@H](O)[C@]3(C)[C@@H](C5=CC(=O)OC5)CC[C@]43O)C2)C[C@H](O)[C@@H]1O[C@H]1C[C@H](O)[C@H](O[C@H]2C[C@H](O)[C@H](O[C@@H]3O[C@H](CO)[C@@H](O)[C@H](O)[C@H]3O)[C@@H](C)O2)[C@@H](C)O1` the AC50 was 0.353 µM (active). For `Cc1c(O)c(=O)ccn1C`, the outcome was “inactive”. With `O=C(O)Cc1sc(-c2ccccc2)nc1-c1ccc(Cl)cc1` the outcome was “inactive”. For `Oc1cccc(-c2c3nc(c(-c4cccc(O)c4)c4ccc([nH]4)c(-c4cccc(O)c4)c4nc(c(-c5cccc(O)c5)c5ccc2[nH]5)CC4)C=C3)c1`, the AC50 was 42.9 µM (active) and the outcome was “inactive”. With `CO[Si](CCCNCCC[Si](OC)(OC)OC)(OC)OC` the outcome was “inactive”. For `CC(=O)c1ccc2c(c1)N(CCCN1CCC(CCO)CC1)c1ccccc1S2`, the outcome was “inactive”. With `N#C[C@@H]1C[C@@H]2C[C@@H]2N1C(=O)[C@@H](N)C12CC3CC(CC(O)(C3)C1)C2` the outcome was “inactive”. In the case of `CCOc1ccc(N=C(C)Nc2ccc(OCC)cc2)cc1`, the outcome is reported as “inactive”. For `CCCCCC1Nc2cc(C(F)(F)F)c(S(N)(=O)=O)cc2S(=O)(=O)N1` (stereo not given), the outcome was “inactive”. With `C[N+](C)(CCOc1ccccc1)Cc1cccs1` the outcome was “inactive”. With `O=C1CCc2ccc(OCCCCN3CCN(c4cccc(Cl)c4Cl)CC3)cc2N1` the AC50 was 23 µM (active).
